Assay [1] in a line: CCTE_Shafer_MEA_dev_firing_rate_mean: CCTE's Neural Network Formation Assay for Mean Firing Rate, Shafer Lab (AID 2284031). Put shortly:
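Primary rat cortical neurons on 48-well, 16-electrode MEAs (PEI-coated, laminin at plating), exposed from day 0 with compound renewed at DIV 5 and 9. Spikes recorded DIV 5, 7, 9, 12; well-mean firing rate collapsed to trapezoidal AUC, loss-of-signal vs DMSO.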

Assay [2] in a line: CCTE_Shafer_MEA_dev_per_burst_spike_percent: CCTE's Neural Network Formation Assay for Percent of Spikes in a Burst, Shafer Lab (AID 2284032).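 As to AC50: fitted as a decrease in burst spike percentage below DMSO baseline.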 Put shortly:
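Rat primary cortical neurons on 16-electrode MEA wells, dosed from plating day 0 for 12 days with renewal on DIV 5 and 9; spikes-in-bursts percentage averaged over bursting electrodes, collapsed as AUC across days 5, 7, 9, 12; loss direction versus DMSO.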

The nature of assay [3]: CCTE_Shafer_MEA_dev_active_electrodes_number: CCTE's Neural Network Formation Assay for Number of Active Electrodes, Shafer Lab (AID 2284040; active = hit-call score of the fitted dose curve at least 0.9, where 1 is the maximum;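 as to AC50: potency for loss of active electrodes versus DMSO so lower counts are hits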). In a few lines: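 Rat cortical primary cultures, 1.5 x 10^5 cells/well, PEI-coated MEA, laminin drop. Continuous exposure DIV 0–12; full media/compound change DIV 5, 9. Readout: electrodes with mean firing ≥5 spikes/min; AUC across days; loss vs DMSO.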

A short description of assay [4]: CCTE_Shafer_MEA_dev_burst_rate: CCTE's Neural Network Formation Assay for Burst Rate, Shafer Lab (AID 2284042). In a few lines:
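Primary rat cortical neurons on PEI-coated 48-well MEA plates (laminin added with cells at plating) (16 electrodes/well), exposed from plating to day 12, dosing renewed at DIV 5 and 9. Burst rate averaged over active electrodes, recorded DIV 5, 7, 9, 12, summarized as AUC; loss versus DMSO.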

Assay [5] can be described thus: CCTE_Shafer_MEA_dev_bursting_electrodes_number: CCTE's Neural Network Formation Assay for Number of Bursting Electrodes, Shafer Lab (AID 2284043; active = hit-call score of the fitted dose curve at least 0.9, where 1 is the maximum;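 as to AC50: potency is for loss of bursting electrodes relative to DMSO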). In a few lines:
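Read-out is the per-well number of electrodes bursting at least once every 2 minutes, recorded on days 5, 7, 9 and 12 and collapsed by trapezoidal area under the curve. Cultures were primary rat cortical neurons on MEA plates, treated continuously from plating.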

Assay [6] is described as follows: CCTE_Shafer_MEA_dev_per_burst_interspike_interval: CCTE's Neural Network Formation Assay for Burst Interspike Interval, Shafer Lab (AID 2284044).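 As to AC50: potency for a decrease of within-burst interspike interval below DMSO level.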 In a few lines: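 Readout is the average time between spikes inside single-electrode bursts, taken as a well mean across bursting electrodes. Cortical neurons from rat developed networks on MEA plates under continuous 12-day exposure; recordings on days 5, 7, 9 and 12 were integrated by trapezoidal AUC.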

Assay [7] in a line: CCTE_Shafer_MEA_dev_burst_duration_mean: CCTE's Neural Network Formation Assay for Mean Burst Duration, Shafer Lab (AID 2284045). In a few lines:
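Read-out: average first-to-last-spike interval within single-electrode bursts, averaged over bursting electrodes per well, then summarised as area under the curve across days 5, 7, 9 and 12. Developing rat cortical networks were exposed from day 0.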

A short description of assay [8]: CCTE_Shafer_MEA_dev_interburst_interval_mean: CCTE's Neural Network Formation Assay for Mean Interburst Interval, Shafer Lab (AID 2284046).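 Also: well-mean interburst interval of bursting electrodes as AUC over four recording days; curve fitted for decrease in interburst interval relative to DMSO.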 In a few lines: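 Recordings on days 5, 7, 9 and 12 give well-mean interburst interval across actively bursting electrodes, summarized as area under the curve. Cultures: rat cortical neurons, continuous exposure from day 0, compound renewed at feeds; decrease analyzed versus DMSO.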

The nature of assay [9]: CCTE_Shafer_MEA_dev_inter_network_spike_interval_mean: CCTE's Neural Network Formation Assay for Mean Inter-network Spike Interval, Shafer Lab (AID 2284047). Put shortly:
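Primary rat cortical neurons on 16-electrode MEA wells, exposed from plating day 0 through DIV 12, compound renewed at DIV 5 and 9 media changes. Mean interval between network-spike peaks recorded DIV 5, 7, 9, 12; collapsed as trapezoidal AUC, fitted downward versus DMSO.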

Assay [10] in a line: CCTE_Shafer_MEA_dev_network_spike_number: CCTE's Neural Network Formation Assay for Number of Network Spikes, Shafer Lab (AID 2284048). In a few lines:
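Developing networks of primary rat cortical neurons are treated over 12 days starting at plating, with media and compound fully replaced on DIV 5 and 9. Network spike counts from four recording days are integrated as trapezoidal AUC.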

Assay [11] in a line: CCTE_Shafer_MEA_dev_network_spike_peak: CCTE's Neural Network Formation Assay for Mean Number of Electrodes in Network Spike, Shafer Lab (AID 2284049).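 As to AC50: fitted for loss of signal meaning fewer electrodes in network spikes than DMSO.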 Put shortly:
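Rat cortical primary culture, 1.5 x 10^5 cells/well, 48-well MEA (16 electrodes/well). Dosing day 0 through DIV 12, full media/compound exchange DIV 5, 9. AxIS adaptive spike detection; AUC over days 5/7/9/12; loss-of-signal vs DMSO.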

Assay [12] has as its system DIO2 (gene 1734). As to the kind of experiment: CCTE_GLTED_hDIO2: CCTE's human Deiodinase 2 (DIO2) Inhibition Assay, Great Lakes Toxicology and Ecology Division (GLTED) Lab (AID 2284050; active = hit-call score of the fitted dose curve at least 0.9, where 1 is the maximum). In a few lines:
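Cell-free human DIO2 enzyme was incubated with test chemical for 3 h; iodide liberated from substrate was then quantified by the Sandell-Kolthoff reaction (absorbance), run in triplicate. Loss of signal versus DMSO baseline indicated inhibition.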

Assay [13] is described as follows: CCTE_Shafer_MEA_dev_network_spike_duration_std: CCTE's Neural Network Formation Assay for Standard Deviation of Network Spike Duration, Shafer Lab (AID 2284052).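 Also: area under curve of spike duration SD across recording days 5 to 12; hits are decreases in network spike duration SD versus DMSO vehicle.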 In a few lines: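 Primary rat cortical neurons on PEI-coated 16-electrode MEA wells, exposed from plating day 0 through day 12 with compound renewed at DIV 5 and 9. Network spike duration SD recorded on days 5, 7, 9, 12, collapsed as trapezoidal AUC; loss-of-signal fit versus DMSO.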

Assay [14] can be described thus: CCTE_Shafer_MEA_dev_per_network_spike_spike_number_mean: CCTE's Neural Network Formation Assay for Mean Number of Spikes in a Network Spike, Shafer Lab (AID 2284053).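 As to AC50: fitted as decrease in spikes per network spike relative to DMSO.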 In a few lines:
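Primary rat cortical neurons on 48-well, 16-electrode MEA plates were exposed from plating to DIV 12, with dosing renewed on DIV 5 and 9. Spikes per network spike (0.05 s peak window) were recorded on DIV 5, 7, 9 and 12 and collapsed as trapezoidal AUC versus DMSO.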

The nature of assay [15]: CCTE_Shafer_MEA_dev_per_network_spike_spike_percent: CCTE's Neural Network Formation Assay for Percent of Spikes in a Network Spike, Shafer Lab (AID 2284054). In a few lines:
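Rat primary cortical cultures, 1.5 x 10^5 cells/well on MEA. Continuous compound exposure d0–12, medium/compound renewed DIV 5, 9. Network-spike spike % (0.05 s peak window), AUC over 4 recordings, DMSO baseline.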

Assay [16] has as its system DIO3 (gene 1735). As to the kind of experiment: CCTE_GLTED_hDIO3: CCTE's human Deiodinase 3 (DIO3) Inhibition Assay, Great Lakes Toxicology and Ecology Division (GLTED) Lab (AID 2284055; active = hit-call score of the fitted dose curve at least 0.9, where 1 is the maximum;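 also: potency is for inhibition seen as loss of released iodide signal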). In a few lines: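 Cell-free assay with human DIO3 enzyme produced by adenovirus expression; enzyme incubated with test chemical for 3 hours. Liberated iodide then measured by Sandell-Kolthoff absorbance; loss of signal versus DMSO baseline indicates inhibition, run in triplicate.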

A short description of assay [17]: CCTE_Deisenroth_AIME_384WELL_CTox_Active: Cytotoxicity Assessment (CTOX) in CCTE's 384-well Estrogen Receptor Transactivation Assay with AIME metabolic competence (metabolism positive), Deisenroth Lab (AID 2284037; active = hit-call score of the fitted dose curve at least 0.9, where 1 is the maximum;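 also: chemicals first conditioned 2 h by alginate-bound induced rat liver S9 before cells; activity means signal loss indicating cell death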). Put shortly: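 Cytotoxicity in VM7Luc4E2 breast cells, 24 hour, measured as protease-substrate fluorescence loss, after 2-hour metabolic conditioning with induced rat hepatic S9 in alginate microspheres. Concentrations 0.002 - 200 uM, 10 points, bidirectional fitting.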

The nature of assay [18]: CCTE_Deisenroth_AIME_384WELL_CTox_Inactive: Cytotoxicity Assessment (CTOX) in CCTE's 384-well Estrogen Receptor Transactivation Assay without AIME metabolic competence (metabolism negative), Deisenroth Lab (AID 2284039; active = hit-call score of the fitted dose curve at least 0.9, where 1 is the maximum;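 also: cell viability via live-cell protease substrate cleaved to fluorescent probe; cells exposed 24 h to medium preincubated 2 h with alginate-water beads without S9; loss of fluorescence signal means loss of viability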). In a few lines:
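VM7Luc4E2 cells, metabolism-negative arm: test chemicals (0.002–200 uM, 10 points) pre-incubated 2 h with alginate-water microspheres, then medium transferred to cells for 24 h. Viability read as protease-substrate cleavage to fluorescent probe; loss-of-signal, bidirectional fitting.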

The target in assay [19] is Estrogen receptor (Homo sapiens) (UniProt P03372). Description: CCTE_Deisenroth_AIME_384WELL_LUC_Active: CCTE's 384-well Estrogen Receptor Transactivation Assay with AIME metabolic competence (ERTA luciferase; metabolism positive), Deisenroth Lab (AID 2284030; active = hit-call score of the fitted dose curve at least 0.9, where 1 is the maximum). Put shortly: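 Readout: bioluminescent luciferase induction in VM7Luc4E2 cells 24 hour after receiving medium from a 2 h rat hepatic S9 (induced, alginate microsphere) metabolism step. Concentrations 0.002 - 200 uM; activity scaled to 17beta-estradiol positive control.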
Estrogen receptor (Homo sapiens), sequence (P03372 whole entry, looked up): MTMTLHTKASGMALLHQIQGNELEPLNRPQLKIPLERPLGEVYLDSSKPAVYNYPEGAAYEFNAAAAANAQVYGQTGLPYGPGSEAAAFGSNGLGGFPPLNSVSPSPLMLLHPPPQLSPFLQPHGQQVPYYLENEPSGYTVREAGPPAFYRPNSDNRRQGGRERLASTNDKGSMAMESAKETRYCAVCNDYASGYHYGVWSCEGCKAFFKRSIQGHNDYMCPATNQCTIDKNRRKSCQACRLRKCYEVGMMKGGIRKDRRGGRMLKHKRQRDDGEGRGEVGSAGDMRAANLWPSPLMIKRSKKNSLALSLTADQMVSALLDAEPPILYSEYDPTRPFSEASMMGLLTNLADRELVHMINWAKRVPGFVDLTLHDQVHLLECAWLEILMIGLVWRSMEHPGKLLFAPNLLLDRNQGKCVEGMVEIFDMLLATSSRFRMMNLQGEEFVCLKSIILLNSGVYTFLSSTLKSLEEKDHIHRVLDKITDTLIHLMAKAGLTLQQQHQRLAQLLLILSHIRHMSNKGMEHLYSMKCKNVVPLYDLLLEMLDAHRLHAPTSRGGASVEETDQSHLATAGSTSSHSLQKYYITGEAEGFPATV

The structures appear in SMILES notation. Values joined by “and” are separate entries in the source; they are usually repeats but may differ in a detail not shown here. Equal values may be shown once. Inconclusive results are not listed. A structure can be active in one record and inactive in another. Active and inactive are the calls of the source. The calls were made as follows, unless noted: active = hit-call score of the fitted dose curve at least 0.9, where 1 is the maximum; inactive = score below 0.9.

In the case of `CCN(CC)c1nc(C)cc(OP(=S)(OC)OC)n1`, the result in assay [1], in [4], in assay [6], in [7], in assay [9] and in assay [10] was inactive. The call in assay [13] was inactive. In addition, the AC50 in assay [2] was 30.9 µM (active); in assay [3], 33 µM (active); in assay [5], 30.5 µM (active); in assay [8] it was 88.6 µM (active); in assay [11], 30.8 µM (active); in assay [12], 31.1 µM (active). Moreover, the concentration at half-maximal activity (AC50) in assay [14] is 29.5 µM (active); in assay [15], 28 µM (active); in assay [16], 25.3 µM (active).
Consider `COC(=O)N(C(=O)N1CO[C@@]2(C(=O)OC)Cc3cc(Cl)ccc3C2=N1)c1ccc(OC(F)(F)F)cc1`, for which the compound was called inactive in assay [1], in assay [17], in assay [18], in assay [4], in [6] and in [7]. Moreover, the compound was classed as inactive in assay [8], in assay [9], in assay [10], in assay [13] and in [14]. For the same compound, the half-maximal activity concentration (AC50) in assay [2] is 23.1 µM (active); in assay [3] it was 21.2 µM (active); in [5], 15 µM (active); in assay [11], 25.9 µM (active); in assay [15] it was 15 µM (active).
As for `Cc1nc(N(C)C)nc(OC(=O)N(C)C)c1C`, the results for the AC50 in [12] and in [16] were 44.6 µM (active) and 10 µM (active), respectively.
As to `CN/C(=N\[N+](=O)[O-])NCc1cnc(Cl)s1`, the result in [1], in assay [2], in assay [3], in [4], in assay [5] and in [6] was inactive. Moreover, the outcome in [7], in [8], in assay [9], in assay [10], in [11] and in [13] was inactive. Besides, the compound was called inactive in [14] and in [15].
Turning to `COC(=O)NC(=S)Nc1ccccc1NC(=S)NC(=O)OC`, the compound was classed as inactive in assay [19], in assay [17] and in assay [18].
In the case of `O=C1C2CC=CCC2C(=O)N1SC(Cl)(Cl)Cl` (stereo not given), the call in assay [1], in [3], in [4], in assay [6], in [7] and in assay [8] was inactive. The outcome in [9], in assay [10], in [13], in assay [14] and in assay [15] was inactive. For the same compound, the AC50 in assay [2] was 16.7 µM (active) and 15.7 µM (active); in [3], 9.85 µM (active); in assay [5] it was 9.85 µM (active) and 1.97 µM (active); in assay [6], 16.2 µM (active); in [8], 9.95 µM (active); in [11], 9.85 µM (active) and 16.2 µM (active). Besides, the half-maximal activity concentration (AC50) in assay [14] was 9.85 µM (active); in assay [15] it was 15.6 µM (active).

The values above are taken from PubChem BioAssay (EPA / NIEHS).
